# In PubChem BioAssay:
# Records with an inconclusive call do not appear. This is one part of the list. Activity calls are given as the source filed them. Rule as the data show it, unless noted: active = binding response below about 72% or above about 130%; inactive = in between.
# Legend:
# [1] = yeast TOR pathway RPL19A-GFP modulators, primary screen, cell-based, S. cerevisiae, multiplex flow cytometry (AID 1862; in the data active = percent of DMSO control GFP below about 86%;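 also: lower values mimic rapamycin by blocking the RPL19A rise seen in DMSO cells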); conditions: S. cerevisiae RPL19A-GFP strain, flow cytometry fluorescence, 3 h; at 10 µM; stronger effect = lower value
# [2] = modulators of MEP2-GFP levels in yeast, primary screen, S. cerevisiae, multiplex flow cytometry (AID 1867;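 active = GFP response, as percent of the DMSO control, above the screen-wide mean plus 3 SD, about 139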;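 also: median GFP channel fluorescence of barcode-gated MEP2-GFP cells measured by flow cytometry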); conditions: S. cerevisiae MEP2-GFP strain, 3 h, at 10 µM, stronger effect = higher value, 100% means same as DMSO wells
# [3] = modulators of CIT2-GFP expression in yeast, primary screen, S. cerevisiae, GFP fusion, multiplex flow cytometry (AID 1870;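 active = percent response above a set limit, the screen-wide mean plus 3 SD, cut at about 130% in these data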;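 also: barcoded CIT2-GFP strain pooled with four other GFP strains with rapamycin as positive control; median GFP fluorescence per well over plate mean of DMSO wells so 100% = DMSO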); conditions: 3 h, at 10 µM, stronger effect = higher value
# [4] = modulators of LAP4-GFP expression in yeast, primary screen, S. cerevisiae, multiplex flow cytometry (AID 1873;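 active = GFP signal, as percent of the solvent control, above the screen mean plus 3 SD, about 149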); conditions: 3 h, at 10 µM, stronger effect = higher value
# [5] = modulators of AGP1-GFP expression in yeast TOR pathway, primary screen, cell-based, multiplex flow cytometry, S. cerevisiae (AID 1887;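 active = GFP signal above the screen-wide mean plus 3 SD, that is over about 124.5% of the solvent control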;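 also: AGP1-GFP fusion strain of S. cerevisiae within a five-strain barcoded multiplex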); conditions: 3 h, at 10 µM, stronger effect = higher value
# [6] = RPL19A-GFP modulators, yeast TOR pathway, confirmation, cell-based, S. cerevisiae, flow cytometry, cherry picks, mother/daughter gates (AID 2270;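 active = GFP response below 50% of the DMSO control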); conditions: S. cerevisiae RPL19A-GFP strain, 3 h, at 10 µM, stronger effect = lower value, 100 = same GFP as DMSO wells
# [7] = LAP4-GFP expression modulators in yeast, confirmation, cell-based, cherry picks, flow cytometry, mother/daughter gates (AID 2271;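 active = GFP response above 150% of the DMSO control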;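 also: ratio of sample to DMSO plate mean so 100% equals DMSO level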); conditions: S. cerevisiae LAP4-GFP strain, 3 h, at 10 µM, stronger effect = higher value, 100 means same as DMSO control
# [8] = modulators of MEP2-GFP levels in yeast, confirmation, S. cerevisiae, flow cytometry GFP, cherry picks (AID 2272;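 active = GFP response above 150% of the DMSO control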;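 also: ratio of well signal to plate DMSO mean so 100% equals DMSO level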); conditions: S. cerevisiae MEP2-GFP strain, 3 h, at 10 µM, stronger effect = higher value
# [9] = AGP1-GFP expression modulators, hit retest, confirmation, cell-based, flow cytometry, S. cerevisiae, cherry picks (AID 2273;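 active = GFP response above 150% of the DMSO level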;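 also: median GFP channel fluorescence over the whole cell population gate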); conditions: S. cerevisiae AGP1-GFP strain, 3 h, at 10 µM
# [10] = modulators of CIT2-GFP expression in yeast, confirmation, S. cerevisiae, GFP fusion, cherry picks, mother/daughter gates (AID 2274;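 active = GFP response above 150% of the DMSO level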); conditions: S. cerevisiae CIT2-GFP strain, flow cytometry, 3 h, at 10 µM, stronger effect = higher value
# [11] = inhibitors of CD8+ T cell-vesicle binding, pilot screen, LFA-1/ICAM-1 modulator project, MLPCN validation set, flow cytometry (AID 2523;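 active = response below a set limit, under 55% cells CD8-positive and vesicle-bound, and CD8 cells' 90th-percentile brightness under 279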;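 as to vesicle binding response: mean PE anti-B7-1 fluorescence of CD8+ cells relative to row control; 100% = QL9-loaded vesicles with DMSO vehicle in the same plate row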); conditions: 2C mouse CD8+ T cells, at 7 µM, stronger effect = lower value; double positive events: measured here: CD8+/vesicle+ event percentage
# [12] = target: Integrin beta-1 (Homo sapiens) + Integrin alpha-4 (Homo sapiens) (UniProt P13612+P05556); test: inhibition of HUTS-21 binding to VLA-4, pilot screen, VLA-4 allosteric modulator project, U937 cells, HUTS-21 mAb, flow cytometry, validation set (AID 2674;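 active = inhibition above 50%, about 3 SD of the validation set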;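 also: antibody binding induced by the VLA-4 ligand LDV present at three times its Kd; 0% = LDV ligand with antibody and no compound and 100% = antibody without LDV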); conditions: HUTS-21 LIBS mAb binding, at 6.7 µM, stronger effect = higher value, binding induced by LDV ligand
# [13] = superoxide lowering in aged yeast cells, pilot screen, validation compound set (AID 2706;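 active = superoxide response below 65% of plate, a cut near 3 SD across the whole screen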;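 also: yeast exposed to compound for one week at 30 degrees C before staining; 100% = mean of all compound wells on the same plate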); conditions: S. cerevisiae aging, superoxide DHE fluorescence; at 10 µM; stronger effect = lower value
# [14] = target: Beta-adrenergic receptor kinase 1 (Homo sapiens) (UniProt P25098); test: GRK2 binders displacing RNA aptamer, biochemical, validation, human GRK2, bead flow cytometry (AID 488806;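 active = aptamer binding inhibition above 30%, about 3 SD of noise from non-fluorescent compounds; inactive = inhibition at or below 30%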); conditions: bead-bound GRK2, FAM-aptamer displacement, at 10 µM, stronger effect = higher value
# Beta-adrenergic receptor kinase 1 (Homo sapiens), sequence (P25098 whole entry, looked up): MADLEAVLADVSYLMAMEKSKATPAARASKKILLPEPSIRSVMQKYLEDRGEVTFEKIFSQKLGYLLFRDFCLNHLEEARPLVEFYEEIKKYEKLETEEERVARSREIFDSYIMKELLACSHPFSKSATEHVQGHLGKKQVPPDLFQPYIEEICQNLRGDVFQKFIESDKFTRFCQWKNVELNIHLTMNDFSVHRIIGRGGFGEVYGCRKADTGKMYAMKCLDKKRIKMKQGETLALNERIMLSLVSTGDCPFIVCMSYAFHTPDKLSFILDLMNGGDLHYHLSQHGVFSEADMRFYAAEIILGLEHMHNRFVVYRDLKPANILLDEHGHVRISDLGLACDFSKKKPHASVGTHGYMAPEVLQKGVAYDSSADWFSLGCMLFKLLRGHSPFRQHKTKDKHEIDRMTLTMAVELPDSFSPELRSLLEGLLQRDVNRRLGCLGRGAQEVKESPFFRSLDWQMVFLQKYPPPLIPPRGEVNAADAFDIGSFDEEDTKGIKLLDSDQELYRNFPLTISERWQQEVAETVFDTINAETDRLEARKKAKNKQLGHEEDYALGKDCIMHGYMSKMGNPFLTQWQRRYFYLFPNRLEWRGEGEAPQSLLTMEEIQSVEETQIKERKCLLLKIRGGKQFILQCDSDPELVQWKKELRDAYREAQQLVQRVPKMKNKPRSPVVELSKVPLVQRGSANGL
# [15] = target: Beta-2 adrenergic receptor (Homo sapiens) (UniProt P07550); test: beta2AR agonists driving receptor internalization, pilot screen, cell-based, FAP fluorogen, flow cytometry, validation set (AID 504459;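 active = percent response above 42, roughly 3 SD of non-fluorescent test compounds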;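 also: agonist-driven loss of surface beta2AR via internalization measured by FAP dye flow cytometry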); conditions: Am2.2-beta2AR cells, FAP surface receptor flow cytometry; at 10 µM; stronger effect = higher value
# Beta-2 adrenergic receptor (Homo sapiens), sequence (P07550 whole entry, looked up): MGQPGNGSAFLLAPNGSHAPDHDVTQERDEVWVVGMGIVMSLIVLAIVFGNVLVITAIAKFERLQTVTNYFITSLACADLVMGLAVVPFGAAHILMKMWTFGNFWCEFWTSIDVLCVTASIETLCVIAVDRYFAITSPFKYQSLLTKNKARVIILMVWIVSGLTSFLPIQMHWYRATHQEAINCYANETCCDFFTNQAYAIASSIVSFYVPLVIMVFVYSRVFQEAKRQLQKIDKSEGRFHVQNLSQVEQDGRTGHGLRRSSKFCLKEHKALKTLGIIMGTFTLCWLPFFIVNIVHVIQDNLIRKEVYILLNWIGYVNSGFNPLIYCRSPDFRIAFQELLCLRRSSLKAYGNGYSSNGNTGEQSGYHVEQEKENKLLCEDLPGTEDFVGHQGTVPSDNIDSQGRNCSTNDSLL
# [16] = target: AP-2 complex subunit beta (Homo sapiens) (UniProt P63010); test: inhibitors of arrestin peptide binding to AP2, pilot screen, biochemical, validation set, GST-AP2 beads, flow cytometry (AID 504541;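 active = inhibition above 54%, about 3 SD of non-fluorescent compounds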;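 also: AP2 carries R879A mutation and is captured from E. coli lysate; bead-bound FITC arrestin peptide fluorescence measuring arrestin peptide binding to AP2; 0% = DMSO wells and 100% = excess unlabeled arrestin peptide control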); conditions: FITC arrestin peptide, at 10 µM, stronger effect = higher value, AP2 beta2 appendage fragment, R879A mutant
# AP-2 complex subunit beta (Homo sapiens), sequence (P63010 whole entry, looked up, the tested form may be a part, one chain of several): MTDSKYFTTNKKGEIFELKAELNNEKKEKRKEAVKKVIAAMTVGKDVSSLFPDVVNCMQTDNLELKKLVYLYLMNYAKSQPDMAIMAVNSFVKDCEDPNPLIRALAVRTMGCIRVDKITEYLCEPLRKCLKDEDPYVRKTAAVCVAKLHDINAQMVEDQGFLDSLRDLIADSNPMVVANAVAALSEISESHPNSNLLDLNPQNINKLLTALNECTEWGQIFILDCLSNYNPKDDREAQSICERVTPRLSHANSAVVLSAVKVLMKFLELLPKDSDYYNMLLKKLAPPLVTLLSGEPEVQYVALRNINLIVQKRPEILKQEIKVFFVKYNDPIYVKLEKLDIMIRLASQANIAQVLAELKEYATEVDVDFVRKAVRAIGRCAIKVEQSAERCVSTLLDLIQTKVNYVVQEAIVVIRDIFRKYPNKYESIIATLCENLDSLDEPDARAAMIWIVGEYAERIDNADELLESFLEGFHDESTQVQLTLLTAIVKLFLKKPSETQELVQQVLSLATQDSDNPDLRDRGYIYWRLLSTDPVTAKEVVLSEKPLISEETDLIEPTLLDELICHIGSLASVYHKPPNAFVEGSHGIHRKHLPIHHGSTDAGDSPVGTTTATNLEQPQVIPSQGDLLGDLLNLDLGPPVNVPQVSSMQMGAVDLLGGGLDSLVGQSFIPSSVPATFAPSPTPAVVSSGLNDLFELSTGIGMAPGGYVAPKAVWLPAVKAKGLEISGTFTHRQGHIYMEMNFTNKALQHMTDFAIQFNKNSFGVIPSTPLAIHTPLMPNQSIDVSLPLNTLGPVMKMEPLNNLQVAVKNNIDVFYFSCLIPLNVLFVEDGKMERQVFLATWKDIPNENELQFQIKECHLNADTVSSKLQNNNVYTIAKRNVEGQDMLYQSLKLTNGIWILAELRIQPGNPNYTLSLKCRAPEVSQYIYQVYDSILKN
# [17] = yeast V-ATPase proton transport modulators, S. cerevisiae, pHLuorin, HTS validation (AID 504600; in the data active = response above about 15%;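 also: plate controls were DMSO for no effect and reference compound for full effect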); conditions: S. cerevisiae pHLuorin cytosolic pH, at 10 µM, stronger effect = higher value
# [18] = test system: anti-desmoglein-3 scFv antibody binding to human DSG3; test: inhibitors of anti-DSG3 scFv binding to DSG3, pilot screen, biochemical, validation compound set, bead-based, flow cytometry (AID 588368;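 active = binding below the plate cutoff, the plate median minus 3 SD, with a reading above zero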;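 also: signal is the median channel fluorescence of bead-bound GFP antibody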); conditions: Protein G beads, DSG3-Fc, scFv-GFP binding, at 10 µM, stronger effect = lower value
# [19] = inhibitors of fungal efflux pumps CDR1, CDR2, MDR1, pilot screen, validation compound set, multiplex, phenotypic (AID 588506;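 active = efflux inhibition above 0.42, the validation set average plus 4 SD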;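 also: Nile Red retained in cells so higher fluorescence means more efflux inhibition; 0 = negative control wells and 1 = enniatin B 25 µM full block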); conditions: S. cerevisiae pump-expressing triplex, Nile Red efflux flow cytometry; at 10 µM; stronger effect = higher value; the pumps come from Candida albicans
# [20] = target: ATP-binding cassette sub-family B member 6 (Homo sapiens) (UniProt Q9NP58); test: ABCB6 transporter inhibitors, pilot screen, K562-ABCB6 cells, flow cytometry, validation set (AID 588550;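 active = inhibition above the screen-wide mean plus 3 SD, about 51%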;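 also: 0% = DMSO wells and 100% = benzethonium chloride 70 µM positive control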); conditions: K562-ABCB6 porphyrin accumulation, 1 h, at 10 µM, stronger effect = higher value
# ATP-binding cassette sub-family B member 6 (Homo sapiens), sequence (Q9NP58 whole entry, looked up): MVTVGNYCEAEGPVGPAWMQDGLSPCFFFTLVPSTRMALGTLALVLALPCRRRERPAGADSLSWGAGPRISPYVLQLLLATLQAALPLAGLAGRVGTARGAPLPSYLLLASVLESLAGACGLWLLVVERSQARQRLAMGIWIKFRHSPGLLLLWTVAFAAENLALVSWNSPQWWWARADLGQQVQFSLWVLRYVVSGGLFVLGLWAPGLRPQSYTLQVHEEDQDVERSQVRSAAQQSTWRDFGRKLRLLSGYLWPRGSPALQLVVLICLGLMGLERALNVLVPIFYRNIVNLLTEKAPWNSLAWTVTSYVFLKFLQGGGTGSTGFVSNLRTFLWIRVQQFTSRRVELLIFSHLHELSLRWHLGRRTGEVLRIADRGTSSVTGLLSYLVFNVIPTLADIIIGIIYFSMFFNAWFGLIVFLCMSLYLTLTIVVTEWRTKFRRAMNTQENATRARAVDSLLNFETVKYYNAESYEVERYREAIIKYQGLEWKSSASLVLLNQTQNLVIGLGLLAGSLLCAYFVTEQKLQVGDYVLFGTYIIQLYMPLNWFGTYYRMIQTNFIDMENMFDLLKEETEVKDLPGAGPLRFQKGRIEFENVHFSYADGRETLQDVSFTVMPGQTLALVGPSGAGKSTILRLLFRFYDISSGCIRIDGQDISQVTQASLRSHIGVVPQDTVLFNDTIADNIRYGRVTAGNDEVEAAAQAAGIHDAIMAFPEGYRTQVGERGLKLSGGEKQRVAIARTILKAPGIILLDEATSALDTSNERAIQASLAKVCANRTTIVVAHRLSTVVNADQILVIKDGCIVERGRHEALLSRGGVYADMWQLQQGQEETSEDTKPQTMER
# [21] = promoters of myeloid differentiation in arrested cells, primary screen, cell-based, GFP/MAC1 double positive, flow cytometry, validation set (AID 588685;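 active = differentiation response of at least 50%, scaled between solvent and reference control, from cells with both markers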;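 also: compound exposure lasts four days before antibody staining and flow analysis; 0% = DMSO wells and 100% = 5 µM fulvestrant positive control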); conditions: ER-HoxA9 marrow cells, stronger effect = higher value, normalized: vehicle 0, fulvestrant 100
# [22] = target: Regulator of G-protein signaling 16 (Homo sapiens) (UniProt O15492); test: modulators of RGS–Galpha-o binding, primary screen, biochemical, multiplexed beads, flow cytometry, RGS4/7/8/16/19 (AID 1504); conditions: multiplexed bead flow cytometry, measured here: RGS16 interaction, at 10 µM;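 also: fluorescently labeled Galpha-o bound to GDP with aluminium fluoride binding biotinylated RGS beads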
# [23] = target: Regulator of G-protein signaling 19 (Homo sapiens) (UniProt P49795); test: as above; conditions: multiplexed bead flow cytometry, measured here: RGS19 interaction, at 10 µM
# [24] = target: Regulator of G-protein signaling 7 (Homo sapiens) (UniProt P49802); test: as above; conditions: multiplexed bead flow cytometry, measured here: RGS7 interaction, at 10 µM
# [25] = target: Regulator of G-protein signaling 8 (Homo sapiens) (UniProt P57771); test: as above; conditions: multiplexed bead flow cytometry, measured here: RGS8 interaction, at 10 µM
# [26] = disruption of biotin probe capture by avidin, counter-screen for RGS protein interaction modulators, biochemical, flow cytometry, bead-based (AID 1783;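 active = inhibition above 50%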;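 also: median green fluorescence of gated singlet beads compared with DMSO control wells; 0% = DMSO wells and 100% = complete loss of bead fluorescence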); conditions: streptavidin beads, fluorescein-biotin binding; at 10 µM, stronger effect = higher value
# [27] = target: Guanine nucleotide-binding protein G(o) subunit alpha (Homo sapiens) (UniProt P09471); test: RGS8-Galphao binding modulators, confirmation, biochemical, multiplexed bead flow cytometry, single concentration (AID 1836); conditions: bead-based flow cytometry RGS8-Galphao binding, fluorescence; at 10 µM; actives lie on both sides;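 also: Galphao activated as GDP AlF4 complex before binding bead RGS8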
# Guanine nucleotide-binding protein G(o) subunit alpha (Homo sapiens), sequence (P09471 whole entry, looked up): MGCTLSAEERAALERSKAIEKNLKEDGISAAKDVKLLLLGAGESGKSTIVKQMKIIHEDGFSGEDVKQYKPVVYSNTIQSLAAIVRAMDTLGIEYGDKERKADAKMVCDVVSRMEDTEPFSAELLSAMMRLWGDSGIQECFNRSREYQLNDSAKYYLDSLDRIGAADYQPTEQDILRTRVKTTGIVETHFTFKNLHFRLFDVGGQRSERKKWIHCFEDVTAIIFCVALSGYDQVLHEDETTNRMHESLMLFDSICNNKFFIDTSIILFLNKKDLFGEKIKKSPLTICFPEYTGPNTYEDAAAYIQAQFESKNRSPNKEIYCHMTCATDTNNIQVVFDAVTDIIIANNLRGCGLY
# [28] = target: Guanine nucleotide-binding protein G(o) subunit alpha (Homo sapiens) (UniProt P09471); test: RGS7-Galphao binding modulators, confirmation, biochemical, multiplexed bead flow cytometry, single concentration (AID 1837; in the data active = response below about 75% or above about 130%; inactive = in between;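 also: fluorescent Galphao activated with GDP and aluminum fluoride binding bead-coupled RGS7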); conditions: bead-based flow cytometry RGS7-Galphao binding; at 10 µM; actives lie on both sides
# [29] = target: Regulator of G-protein signaling 16 (Homo sapiens) + Guanine nucleotide-binding protein G(o) subunit alpha (Homo sapiens) (UniProt O15492+P09471); test: modulators of RGS16-Galphao protein binding, confirmation, biochemical, single concentration, multiplexed bead flow cytometry (AID 1838; in the data active = response below about 74% or above about 130%; inactive = in between;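 also: Galphao activated as the GDP aluminium fluoride complex binding bead-coupled RGS16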); conditions: bead-based flow cytometry, at 10 µM, actives lie on both sides
# Regulator of G-protein signaling 16 (Homo sapiens) + Guanine nucleotide-binding protein G(o) subunit alpha (Homo sapiens), sequence (O15492 whole entry, looked up): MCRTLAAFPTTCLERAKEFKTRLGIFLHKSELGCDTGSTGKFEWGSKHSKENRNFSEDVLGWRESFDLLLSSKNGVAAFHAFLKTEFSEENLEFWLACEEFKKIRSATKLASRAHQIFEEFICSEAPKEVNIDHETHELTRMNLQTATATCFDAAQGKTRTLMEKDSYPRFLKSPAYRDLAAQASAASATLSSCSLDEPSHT
# Regulator of G-protein signaling 16 (Homo sapiens) + Guanine nucleotide-binding protein G(o) subunit alpha (Homo sapiens), sequence (P09471 whole entry, looked up): as the sequence (P09471 whole entry, looked up) above
# [30] = target: Guanine nucleotide-binding protein G(o) subunit alpha (Homo sapiens) (UniProt P09471); test: modulators of RGS4-Galphao protein binding, confirmation, biochemical, single concentration, multiplexed bead flow cytometry (AID 1840; in the data active = binding response below about 74% or above about 130%; inactive = in between); conditions: at 10 µM, actives lie on both sides
# [31] = target: Guanine nucleotide-binding protein G(o) subunit alpha (Homo sapiens) + Regulator of G-protein signaling 19 (Homo sapiens) (UniProt P09471+P49795); test: regulators of RGS19-Galphao binding, confirmation, biochemical, single point, multiplexed bead flow cytometry (AID 1841; in the data active = response below about 50% or above about 160%; inactive = in between;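 also: 100% = no compound control and 0% = blank background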); conditions: bead-based flow cytometry RGS19-Galphao binding; at 10 µM; actives lie on both sides
# Guanine nucleotide-binding protein G(o) subunit alpha (Homo sapiens) + Regulator of G-protein signaling 19 (Homo sapiens), sequence (P09471 whole entry, looked up): as above
# Guanine nucleotide-binding protein G(o) subunit alpha (Homo sapiens) + Regulator of G-protein signaling 19 (Homo sapiens), sequence (P49795 whole entry, looked up): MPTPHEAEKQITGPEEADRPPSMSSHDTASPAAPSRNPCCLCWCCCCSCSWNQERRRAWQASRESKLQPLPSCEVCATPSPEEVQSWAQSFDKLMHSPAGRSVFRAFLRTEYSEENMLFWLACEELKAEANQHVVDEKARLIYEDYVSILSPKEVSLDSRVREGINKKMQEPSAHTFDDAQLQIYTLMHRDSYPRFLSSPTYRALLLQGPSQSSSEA
# [32] = measured here: daughter cell gate
# [33] = measured here: mother cell gate
structure (smiles),measurement,setting,value
CC(=O)[C@H]1CC[C@H]2[C@@H]3CCC4=CC(=O)CC[C@]4(C)[C@H]3CC[C@]12C,percent of DMSO control GFP,[1],100% (inactive)
same,GFP response vs DMSO,[2],108% (inactive)
same,percent response of DMSO control,[3],98.6% (inactive)
same,GFP response vs DMSO,[4],94.8% (inactive)
same,"GFP response, % of DMSO",[5],104% (inactive)
same,GFP response vs DMSO,[6],99.9% (inactive)
same,GFP response vs DMSO,[6]; [32],99.3%
same,GFP response vs DMSO,[6]; [33],100%
same,GFP response relative to DMSO,[7],100% (inactive)
same,GFP response relative to DMSO,[7]; measured here: daughter cell gate response,97.9%
same,GFP response relative to DMSO,[7]; measured here: mother cell gate response,101%
same,GFP response vs DMSO,[8],99.5% (inactive)
same,"GFP response, % of DMSO",[9],96% (inactive)
same,"GFP response, % of DMSO",[10],97.8% (inactive)
same,"GFP response, % of DMSO",[10]; [32],96.4%
same,"GFP response, % of DMSO",[10]; [33],98%
same,double positive events,[11],64%
same,vesicle binding response,[11],119% (inactive)
same,inhibition,[12],21.7% (inactive)
same,superoxide response (% of plate),[13],136% (inactive)
same,aptamer binding inhibition,[14],5% (inactive)
same,response,[15],-14.3% (inactive)
same,inhibition,[16],-3.41% (inactive)
same,response,[17],5.39% (inactive)
same,binding (% of control),[18],99.6% (inactive)
same,efflux inhibition (fraction of control),[19],0.275 (inactive)
same,inhibition,[20],0% (inactive)
same,differentiation response,[21],-1.65% (inactive)
C=CCn1c(=NC(=O)c2cccs2)sc2cc(NC(C)=O)ccc21,RGS16–Galpha-o binding response,[22],152%
same,RGS19–Galpha-o binding response,[23],58.7%
same,RGS7–Galpha-o binding response,[24],152%
same,RGS8–Galpha-o binding response,[25],136%
same,inhibition,[26],-1.6% (inactive)
same,binding response (% of control),[27],103% (inactive)
same,response (percent of control binding),[28],107% (inactive)
same,response (% of control binding),[29],103% (inactive)
same,binding response (% of control),[30],102% (inactive)
same,response (percent of control binding),[31],109% (inactive)
Cc1cccc(S(=O)(=O)CC(=O)Nc2nc(-c3ccccc3)cs2)c1,RGS16–Galpha-o binding response,[22],239%
same,RGS19–Galpha-o binding response,[23],101%
same,RGS7–Galpha-o binding response,[24],130%
same,RGS8–Galpha-o binding response,[25],118%
same,inhibition,[26],1.7% (inactive)
same,binding response (% of control),[27],101% (inactive)
same,response (percent of control binding),[28],106% (inactive)
same,response (% of control binding),[29],98.5% (inactive)
same,binding response (% of control),[30],103% (inactive)
same,response (percent of control binding),[31],105% (inactive)
Cc1ncoc1C(=O)NCCC(c1ccccc1)c1ccccc1,inhibition,[26],0.1% (inactive)
same,binding response (% of control),[27],101% (inactive)
same,response (percent of control binding),[28],110% (inactive)
same,response (% of control binding),[29],101% (inactive)
same,binding response (% of control),[30],103% (inactive)
same,response (percent of control binding),[31],111% (inactive)
O=C(NCc1ccc(F)cc1)C1CCC(CNc2c(N3CCOCC3)c(=O)c2=O)CC1 (centres undefined),RGS16–Galpha-o binding response,[22],3.97%
same,RGS19–Galpha-o binding response,[23],357%
same,RGS7–Galpha-o binding response,[24],-657%
same,RGS8–Galpha-o binding response,[25],8.33%
same,inhibition,[26],0% (inactive)
same,binding response (% of control),[27],101% (inactive)
same,response (percent of control binding),[28],100% (inactive)
same,response (% of control binding),[29],98.7% (inactive)
same,binding response (% of control),[30],101% (inactive)
same,response (percent of control binding),[31],98.1% (inactive)
